Screening data from PubChem BioAssay.
This is one part of a sample in which hits are shown more often than they occur.
SARS PLpro yeast = inhibitors of SARS-CoV papain-like protease in yeast | S. cerevisiae expressing SARS-CoV PLpro, growth rescue | Potency, µM (top dose mostly 32.9 µM), for the others: at the top dose activity, positive = growth rescue, actives largely listed as activators | 0.19% of 330,000 active; note: potency is the fitted concentration of half-maximal effect; 0% is about no effect; nearly all actives have a fitted effect of over 55% in size
Tb PYK inh = T. brucei pyruvate kinase inhibition. AID 624173. TbPYK enzyme, Kinase-Glo Plus ATP luminescence, 45 min. Potency, µM (series often up to 76.8 µM), for inactives: top-dose activity, negative = inhibition, usual class: inhibitors. 0.12% of 410,000 active. Q57TT1; active = well fitted curve in the direction sought with a large enough effect; an effect the other way counts as inactive or inconclusive; note: potency is the fitted concentration of half-maximal effect; % is set by controls: 0 for no effect and ±100 for the full control effect; nearly all actives have a fitted effect of over 50% in size
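Quantitative HTS: titrated library compounds versus trypanosomal pyruvate kinase in TEA buffer (pH 7.2) containing KCl, MgCl2, BSA and Tween-20. Reactions were initiated with ADP, 130 uM final. Kinase-Glo Plus luminescence was read after 45 min at RT.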
NS1 inh = influenza NS1 inhibition | Potency, µM (highest dose often 46.1 µM), without a hit: at the top dose activity, positive = more growth | 0.4% of 270,000 active | AID 2326; note: potency is the fitted concentration of half-maximal effect; actives are rising curves; nearly all actives have a fitted effect of over 50% in size
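S. cerevisiae expressing influenza A NS1, grown in glucose, washed, then diluted 1:100 into pH 6.0 -URA galactose medium with 23 nl compound. Growth recovery read as OD600; NS1-free strain serves as control.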
Shiga toxin inh = blocks Shiga toxin action in Vero cells. AID 2315. inhibition, % at 38.7 µM. Vero cells, Shiga toxin protein synthesis inhibition reporter. 9.2% of 290,000 active; in the data active = inhibition mostly above about 28%, no sharp cut-off; inactive = mostly below about 43%; note: 0% is about no effect
Cycloheximide cs = counter-screen for Shiga toxin inhibitors: cycloheximide protein synthesis inhibition. 12% of 300,000 active. AID 2314. cell reporter, cycloheximide protein synthesis inhibition counterscreen. max response, %; in the data active = max response mostly above about 13%, no sharp cut-off; inactive = mostly below about 14%; note: read at 38.3 µM for the half of the compounds with a filed dose; 0% is about no effect
LmPK inh = inhibitors of Leishmania mexicana pyruvate kinase; Potency, µM (series often up to 57.5 µM), without a hit: at the highest dose activity change, negative = inhibition, usual class: inhibitors; 0.37% of 290,000 active; Q27686; purified LmPK, Kinase-Glo ATP luminescence, 1 h; active = well fitted curve in the direction sought with a large enough effect; an effect the other way counts as inactive or inconclusive; note: potency is the fitted concentration of half-maximal effect; % is set by controls: 0 for no effect and ±100 for the full control effect
Target sequence (Q27686 whole entry, looked up): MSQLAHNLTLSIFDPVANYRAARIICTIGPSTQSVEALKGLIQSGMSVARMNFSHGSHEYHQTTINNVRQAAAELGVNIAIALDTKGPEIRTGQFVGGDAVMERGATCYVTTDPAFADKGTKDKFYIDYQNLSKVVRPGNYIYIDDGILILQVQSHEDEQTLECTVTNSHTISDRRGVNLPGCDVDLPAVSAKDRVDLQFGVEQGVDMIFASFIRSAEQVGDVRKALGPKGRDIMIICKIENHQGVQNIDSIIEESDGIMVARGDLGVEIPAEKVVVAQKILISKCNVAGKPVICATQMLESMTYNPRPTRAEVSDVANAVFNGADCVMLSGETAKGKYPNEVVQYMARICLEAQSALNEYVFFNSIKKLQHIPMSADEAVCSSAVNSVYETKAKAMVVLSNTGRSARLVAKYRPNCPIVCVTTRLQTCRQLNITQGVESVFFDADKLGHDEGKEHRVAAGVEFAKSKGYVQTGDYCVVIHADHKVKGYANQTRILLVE
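0.1 nM LmPK, 0.5 mM PEP, 0.1 mM ADP; 50 mM imidazole pH 7.2, 7 mM MgCl2, 50 mM KCl; 1 h RT. Kinase-Glo luminescence readout, normalized to no-enzyme (full inhibition) and uninhibited wells.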
Active calls of the source: *. Unless noted, calls come from the whole dose curve.

`CCOc1ccc(CNC(=O)C(=O)c2cn(CC(=O)N3CCOCC3)c3ccccc23)cc1OC` gave SARS PLpro yeast 0.3%, Tb PYK inh -8.0%, NS1 inh -12.7%, Shiga toxin inh 6.5, Cycloheximide cs 10.1* and LmPK inh -4.1%.
Screening CSc1nn(Cc2cccc(Cl)c2)c(N(C(C)=O)C(C)=O)c1S(=O)(=O)c1ccccc1 returned Tb PYK inh -2.9%.
COC1=NC(=C(c2ccccc2)c2ccccc2)OC1=O was read as Tb PYK inh 1.2%.
Screening Oc1c(C=NCc2ccccc2)sc2ccccc12 returned SARS PLpro yeast -1.4%, Tb PYK inh 4.7%, NS1 inh -9.4%, Shiga toxin inh 91.2*, Cycloheximide cs 27.8* and LmPK inh -5.8%.
Screening O=C(NCc1ccc2c(c1)OCO2)c1cccs1 returned SARS PLpro yeast 2.3%, Tb PYK inh -9.6%, NS1 inh -8.7%, Shiga toxin inh -5.2, Cycloheximide cs -5.4 and LmPK inh 1.3%.
C=CCNC(=O)/C=C/c1c(F)cccc1Cl was read as SARS PLpro yeast -9.9%, Tb PYK inh -10.6%, NS1 inh -18.3%, Shiga toxin inh 57.0*, Cycloheximide cs 28.6* and LmPK inh -8.4%.
For COc1ccc2cc(C(=O)Nc3ccccc3)sc(=O)c2c1OC the results were SARS PLpro yeast -2.5%, Tb PYK inh -11.3%, NS1 inh -9.4%, Shiga toxin inh 33.7*, Cycloheximide cs 42.6* and LmPK inh -6.6%.
`O=C(Nc1ccccc1)N(Cc1ccccc1)C1=NCCS1` gave SARS PLpro yeast -1.9%, Tb PYK inh -1.0%, NS1 inh 4.7%, Shiga toxin inh -4.6, Cycloheximide cs 2.7 and LmPK inh -5.7%.
Screening O=S(=O)(c1ccc(N2CCN(CCO)CC2)nc1)N1CCOCC1 returned SARS PLpro yeast -0.8% and Tb PYK inh 9.8%.
`Cc1cc(CN(C)C(=O)c2cc(COc3ccc(C)c(C)c3)on2)on1` gave SARS PLpro yeast -4.4%, Tb PYK inh -9.6%, NS1 inh -29.0%, Shiga toxin inh 63.6*, Cycloheximide cs 56.2* and LmPK inh -13.8%.
For COc1ccc(C)cc1NC(=O)c1ccc(=O)n(Cc2ccccc2)c1 the results were Tb PYK inh 0.9%.
N#C/C(=C\c1c(N2CCN(c3ccccc3)CC2)nc2ccccn2c1=O)S(=O)(=O)c1ccccc1 was read as SARS PLpro yeast -10.5%, Tb PYK inh 11.4%, NS1 inh -2.9%, Shiga toxin inh -8.6, Cycloheximide cs -4.5 and LmPK inh 10.6%.
For CCCOc1ccc(-c2c(C(=O)N/N=C/c3ccc(OC)cc3)nnn2-c2nonc2N)cc1 the results were SARS PLpro yeast 4.3%, Tb PYK inh 4.0%, NS1 inh 11.1%, Shiga toxin inh 14.8, Cycloheximide cs 1.1 and LmPK inh 1.4%.
Screening Cc1cccc(C)c1NC(=O)/C(C#N)=C/c1ccc(-c2ccc(C(=O)O)cc2)o1 returned SARS PLpro yeast -2.2%, Tb PYK inh -0.8%, NS1 inh 14.1%, Shiga toxin inh 69.6*, Cycloheximide cs 20.7* and LmPK inh -1.7%.
`CNC(=O)c1ccccc1Sc1ccc2c(/C=C/c3ccccn3)n[nH]c2c1` gave Tb PYK inh 0.0%.
For O=C(c1cc2nc(C3CC3)cc(C(F)F)n2n1)N1CCOCC1 the results were SARS PLpro yeast -2.1%, Tb PYK inh -16.3%, NS1 inh -11.3%, Shiga toxin inh 32.5*, Cycloheximide cs 9.6 and LmPK inh -6.5%.
For Cc1ccccc1S(=O)Cc1ccc(C(=O)N2CCN(c3cccc(C)c3C)CC2)o1 (configuration not stated) the results were Tb PYK inh 5.5%.
`CCOc1ccc(/C=C2\CCC(C3CCCC3)C2=O)cc1OC` (configuration not stated) gave SARS PLpro yeast -0.1%, Tb PYK inh 2.8%, NS1 inh 0.9%, Shiga toxin inh 29.9, Cycloheximide cs 7.5 and LmPK inh 2.4%.
`O=c1c2cc(Br)ccc2[nH]c(=S)n1Cc1ccccn1` gave SARS PLpro yeast 17.6%, Tb PYK inh -9.5%, NS1 inh 7.8%, Shiga toxin inh 10.7, Cycloheximide cs 23.9* and LmPK inh -4.2%.
CC(C)c1ccc(OCC(=O)N(Cc2ccccc2)c2ccccn2)cc1 was read as SARS PLpro yeast -11.5%, Tb PYK inh -0.9%, NS1 inh -28.7%, Shiga toxin inh 16.9, Cycloheximide cs 13.9* and LmPK inh 2.2%.
`Cc1n[nH]c(=S)n1/N=C/c1ccc(-c2ccccc2[N+](=O)[O-])o1` gave SARS PLpro yeast 2.9%, Tb PYK inh 7.94µM*, NS1 inh -1.7%, Shiga toxin inh 32.5, Cycloheximide cs 12.8* and LmPK inh -10.9%.
`CCSc1nnc(NC(=O)c2ccc(C)o2)s1` gave SARS PLpro yeast -12.1%, Tb PYK inh -1.6%, NS1 inh 22.0%, Shiga toxin inh 33.4*, Cycloheximide cs 26.7* and LmPK inh -7.6%.
`O=C(O)c1ccc(Cl)c(S(=O)(=O)Nc2ccc(OCc3ccccc3)cc2)c1` gave SARS PLpro yeast 2.9%, Tb PYK inh -3.3%, NS1 inh 5.8%, Shiga toxin inh 61.9*, Cycloheximide cs 23.4* and LmPK inh 4.7%.
Screening O=C(Nc1ccccc1)Nc1nc(-c2ccc(Cl)cc2)cs1 returned SARS PLpro yeast -6.1%, Tb PYK inh -2.8%, NS1 inh -5.8%, Shiga toxin inh -4.8, Cycloheximide cs 1.0 and LmPK inh 0.8%.
CCOc1ccc(NC(=S)N=Nc2c(O)[nH]c3ccccc23)cc1 was read as SARS PLpro yeast -3.3%, Tb PYK inh 2.0%, Shiga toxin inh 14.0, Cycloheximide cs 12.6* and LmPK inh 2.4%.
`Cc1ccc(C(C)(O)CS(=O)(=O)Cc2ccccc2)cc1` (configuration not stated) gave SARS PLpro yeast 0.1%, Tb PYK inh -2.2%, NS1 inh -1.3%, Shiga toxin inh 19.1, Cycloheximide cs 15.6* and LmPK inh 1.5%.
Screening O=C(NNC(=S)Nc1ccccc1Cl)c1ccccc1Cl returned SARS PLpro yeast 0.2%, Tb PYK inh -8.4%, NS1 inh 25.4%, Shiga toxin inh -7.6, Cycloheximide cs -2.3 and LmPK inh -3.8%.
Screening COC(=O)c1ccc(NC(=O)c2cccnc2)cc1 returned SARS PLpro yeast -0.7%, Tb PYK inh 4.6%, NS1 inh -5.0%, Cycloheximide cs -1.7 and LmPK inh 3.6%.
